Assay results published in the supplement of paper PMC3334620.
Whole data set: some 33,000 sequences, median “E-score (-0.5 to 0.5)” near -0.0059, cut for the highest 2% near 0.26. This excerpt belongs to a sample that is enriched for the highest values.

What follows are sequences tested against T1, Cin5 (UniProt P40917) (assay: PBM E-score (8-mer binding enrichment) (E-score (-0.5 to 0.5)); higher = stronger / more preferred TF binding). Conditions: protein concentration: 100 nM; construct: GST-full length.
T1 sequence: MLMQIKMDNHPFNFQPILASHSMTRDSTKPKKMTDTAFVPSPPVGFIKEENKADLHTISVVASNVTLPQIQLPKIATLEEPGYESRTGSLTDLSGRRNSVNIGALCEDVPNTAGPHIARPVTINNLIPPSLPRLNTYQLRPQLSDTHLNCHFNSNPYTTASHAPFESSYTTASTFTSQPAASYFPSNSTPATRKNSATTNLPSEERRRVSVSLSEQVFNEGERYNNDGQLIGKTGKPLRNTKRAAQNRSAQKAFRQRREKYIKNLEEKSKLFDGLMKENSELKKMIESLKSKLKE
Method: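 Universal 'all 10-mer' protein binding microarrays (Agilent AMADID 015681) probed with GST-tagged S. cerevisiae TFs (full-length or DBD) made by in vitro transcription/translation (PURExpress), about 100-200 nM. Bound TF was detected with fluorescent anti-GST. Each ungapped 8-mer (which stands for itself and its reverse complement) is scored by the PBM enrichment score (E-score), a modified Wilcoxon-Mann-Whitney statistic from -0.5 to +0.5, computed with the Universal PBM Analysis Suite. Scale: above 0.35 generally sequence-specific binding.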

Sequence	PBM E-score
ACTATAGT	0.174
ATCTGAAT	0.0915
GCCTGATA	-0.0274
ATGCATCG	0.098
GTAGCTTA	0.279
TATACAAA	0.169
ACGGCAAA	0.0612
CATAAGGG	0.1
AAGCAATC	0.165
AAGCAGAT	0.128
CAACGGTA	-0.181
ATGATAGG	-0.0261
ATATAACG	0.273
AAACTAAG	0.185
ATTGTTTC	0.275
ACGGCCGA	0.0311
CGTGTAAA	-0.142
CAGTATTA	0.294
ATCACGTC	0.186
GCTCCCGA	-0.217
CAAGCTTA	0.184
CAGCTTAC	0.312

Sequence	PBM E-score
AGATATTA	0.168
CGGAGGAG	-0.182
TAATACGA	0.12
AATCATAC	0.206
AATATTGC	0.235
TCGAAGAA	0.014
ACGAACGG	0.0374
CCTATCTC	0.0294
ATTACATA	0.355
ACGCCTTG	-0.0542
TAATTATA	0.351
AATATTTC	0.18
CCGAGGAG	-0.213
AGGTTCTC	-0.153
CATTACTA	0.189
TCAGATAA	0.184
ATGCCCTA	-0.0594
ACAATCCA	0.209
ATTACGGA	0.322
CCCCTCAG	-0.211
GTCCGTTA	0.12
ATCATTTA	0.226

Sequence	PBM E-score
ACGCCTGC	-0.234
GGTAATCA	0.289
AACAAATG	0.0424
ATTACAGA	0.0804
GTGGGGTA	0.181
TCCATTCA	0.0889
AATATTAA	0.304
CAACGCCA	-0.074
ATAGATAA	0.267
GTGATAAC	0.125
AAATGATC	0.00639
CTTGCACC	0.0355
CTGTGATA	0.0273
CTACCCTA	-0.101
AGTATATA	0.346
GGGAGCCC	-0.419
ATTCATTC	0.299
ACTATTCC	0.0567
GTTACGTA	0.305
AGGTATTG	0.126
TAATAACA	0.146
AACGATAG	0.0137

Sequence	PBM E-score
AAAGGGCA	-0.174
CAGCAAAG	-0.0276
AGGGTCGA	-0.084
AATTCTCA	0.0439
AATAATCG	0.247
CTTATGCA	0.106
ACGTAAGA	0.347
AGTAAGCC	0.216
AATTAGTG	0.188
ATCATGAT	0.098
CTAGCTAA	0.0272
GTAAATCA	0.284
CAACTCTG	-0.112
ATCATAAG	0.204
AATGTAAC	0.117
CACGTAAA	-0.0217
AAGTCAAC	0.0456
TCATAAGA	0.0448
AATAGTAC	0.05
ATCGTGTC	0.0401
CTAAATTC	0.0709
